In PubChem BioAssay (NCATS):
Inconclusive results are not listed. Entries that show only a call come without a potency. Unmarked numbers belong to inactive results. Activity calls are given as the source filed them. The call rests on the fitted dose curve; in most records, active means well fitted inhibition curve with a large enough effect; inconclusive means small, poorly fitted or top-dose-only effect; inactive means flat fitted curve, though single readings scatter.

Assay: P-glycoprotein substrates identified in KB-8-5-11 adenocarcinoma cell line, qHTS therapeutic library screen (AID 1346987); further: nearly all actives have a fitted effect of over 65% in size
Settings: KB-8-5-11 (P-gp overexpressing) viability, CellTiter-Glo, 72 h; series mostly up to 44.5 µM
Method in brief: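 KB-8-5-11, a colchicine-selected P-gp-overexpressing KB-3-1 subline, was grown without colchicine for the assay. Cells were seeded at 500 cells/well, dosed in concentration-response and incubated 72 h at 37 degree C, 5% CO2. Viability was read by CellTiter-Glo luminescence.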

SMILES | Potency | activity change, negative = cytotoxicity
C=C1C2(C)CC3C4(C)C=CC(=O)OC(C)(C)C4CCC3(C)C1(C(=O)OC)C(=O)C(C)(O)C2=O (stereo not given) | inactive | 
O=C(OC[C@H]1O[C@H](O[C@]2(CO)O[C@H](CO)[C@@H](O)[C@@H]2O)[C@H](O)[C@@H](O)[C@@H]1O)c1ccc(O)cc1 | inactive | 
COc1ccc(N2CCN(CCCNC(=O)Cn3c(=O)c4cccn4c4c(C)ccnc43)CC2)cc1 | inactive | 
CN(C)C(=O)C(O)C(Cc1ccccc1)NC(=O)c1cc2cc(Cl)ccc2[nH]1 (stereo not given) | inactive | 
O=C(OCC1=C[C@@H](O)[C@@H]2C=CO[C@@H](O[C@@H]3O[C@H](CO)[C@@H](O)[C@H](O)[C@H]3O)[C@H]12)c1ccc(O)cc1 | inactive | 
C/C=C1/[C@H](O[C@@H]2O[C@H](CO)[C@@H](O)[C@H](O)[C@H]2O)OC=C(C(=O)OC)[C@H]1CC(=O)OCCc1ccc(O)c(O)c1 | inactive | 
CC1(C)CC[C@]2(C(=O)O[C@@H]3O[C@H](CO)[C@@H](O)[C@H](O)[C@H]3O)CC[C@]3(C)C(=CCC4[C@@]5(C)C[C@H](O)[C@H](O[C@@H]6O[C@H](C(=O)O)[C@@H](O)[C@H](O)[C@H]6O)[C@@](C)(CO)C5CC[C@]43C)C2C1 (stereo not given in full) |  | -7.52% [at 9.29 µM]
O=C(OCC(O)CO[C@@H]1O[C@H](C(=O)O)[C@@H](O)[C@H](O)[C@H]1O)c1ccccc1 (stereo not given in full) | inactive | 
CC1CC(=O)C2C(O)(C1)CC(O)C13OC1c1c(O)cccc1C(=O)C23O (stereo not given) | inactive | 
C=C(CCO)C(=O)OCC1OCC(OC(=O)C(=C)CCO[C@@H]2O[C@H](CO)[C@@H](O)[C@H](O)[C@H]2O)C(O)C1O (stereo not given in full) | inactive | 
